Assay outcomes deposited in PubChem BioAssay by National Center for Advancing Translational Sciences (NCATS).
Hits are enriched below; roughly 12% of the tested compounds scored in any of these assays.
BAZ2B inh = BAZ2B (human) inhibition; Potency, µM (titrated, usually from 114 µM), for the others: at the top dose activity change, negative = inhibition, usual class: inhibitors; AID 504333; Q9UIF8; actives 4.4% (n = 360,000); AlphaScreen BAZ2B-H3K14Ac peptide displacement; further: on the % scale 0 is the no-effect control and ±100 the full control effect; nearly all actives have a fitted effect of over 60% in size
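BAZ2B 50 nM plus b-H3(5-23)K14Ac 50 nM, PBS pH 7.4/0.01% Tween-20, 30 min RT; compound added (max 110 uM), 30 min RT; streptavidin donor/Ni-chelate acceptor beads 10 ug/mL final, 20 min dark; AlphaScreen read.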
Sfp inh = Sfp phosphopantetheinyl transferase inhibition. actives 3.5% (n = 310,000). Q9F4F7. Potency, µM, inactives show largest response in the series, negative = inhibition, usual class: inhibitors. AID 1490. Biochemical Sfp PPTase activity, qHTS;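 further: the enzyme is Sfp with the accession as filed and its product quenches rhodamine fluorescence; 0% = enzyme reaction without inhibitor and -100% = no enzyme wells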
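With Hepes-Na pH 7.6 buffer containing 10 mM MgCl2, Sfp (15 nM) modified BHQ-2-YbbR (12.5 uM) using rhodamine-CoA (5 uM). Two reads 30 minutes apart at 525/598 nm yielded each well's rate.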
G9a block = G9a (human) methyltransferase inhibition; Q96KQ7; G9a H3K9 monomethylation, AlphaScreen, 2 h; Potency, µM (top dose mostly 102 µM), inactives show at the top dose activity, negative = inhibition, most hits filed as inhibitors; actives 8.8% (n = 350,000); further: on the % scale 0 is the no-effect control and ±100 the full control effect; nearly all actives have a fitted effect of over 75% in size
Target sequence (Q96KQ7 913-1193 limits assumed): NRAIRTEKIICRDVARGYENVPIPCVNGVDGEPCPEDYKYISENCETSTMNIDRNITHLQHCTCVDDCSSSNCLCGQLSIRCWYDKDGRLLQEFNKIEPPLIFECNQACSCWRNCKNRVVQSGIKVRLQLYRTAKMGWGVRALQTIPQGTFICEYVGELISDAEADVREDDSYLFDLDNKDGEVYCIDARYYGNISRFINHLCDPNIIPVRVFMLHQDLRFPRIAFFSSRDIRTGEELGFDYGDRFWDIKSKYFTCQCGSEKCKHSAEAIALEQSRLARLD
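Signal arises when biotinylated H3K9 peptide, once monomethylated, bridges streptavidin donor and antibody-captured acceptor beads. Enzyme at 20 nM was preincubated 15 min with test compounds; peptide 500 nM and SAM 20 uM then reacted for 2 h.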
L3MBTL1 inh = L3MBTL1 (human) inhibition; Potency, µM (titrated, usually from 57.1 µM), without a hit: at the highest dose activity, negative = inhibition, actives largely listed as inhibitors; actives 0.66% (n = 230,000); AlphaScreen L3MBTL1–H3K9me1 peptide binding; Q9Y468; AID 485360; further: on the % scale 0 is the no-effect control and ±100 the full control effect; nearly all actives have a fitted effect of over 60% in size
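Displacement of a biotinylated histone H3(1-15) peptide monomethylated at Lys9 (75 nM) from L3MBTL1 (50 nM) was measured by AlphaScreen after a 30 min room-temperature compound incubation; cefsulodin titration served as intraplate control.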
HP1b binding inh = inhibitors of HP1-beta chromodomain binding to methylated histone tails | AID 540317 | Potency, µM (highest dose often 114 µM), without a hit: at the top dose activity change, negative = inhibition, actives largely listed as inhibitors | AlphaScreen HP1-beta / biotin-H3K9me3 peptide binding | actives 0.56% (n = 390,000); further: nearly all actives have a fitted effect of over 70% in size
Target sequence (P83916 whole entry, looked up): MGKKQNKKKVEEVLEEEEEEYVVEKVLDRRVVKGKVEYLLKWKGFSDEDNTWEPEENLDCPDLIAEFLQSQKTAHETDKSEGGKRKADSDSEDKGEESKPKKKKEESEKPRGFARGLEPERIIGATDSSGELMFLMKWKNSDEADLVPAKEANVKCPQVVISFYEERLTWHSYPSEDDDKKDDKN
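HP1-beta protein (50 nM final) preincubated 30 min at room temperature with biotinylated H3(1-18)K9me3 peptide (50 nM) in PBS pH 7.4, 0.01% Tween-20, then compound added for 30 min. AlphaScreen streptavidin donor/nickel chelate acceptor beads (10 ug/mL final), 30 min dark, luminescence read.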
JMJD2A Tudor inh = JMJD2A Tudor domain (human) inhibition. AlphaScreen JMJD2A-Tudor / H3K4me3 peptide binding. Potency, µM (series often up to 114 µM), for the others: top-dose activity change, negative = inhibition, most hits filed as inhibitors. actives 4.4% (n = 390,000). AID 504339; further: on the % scale 0 is the no-effect control and ±100 the full control effect; nearly all actives have a fitted effect of over 50% in size
Numbers without * were called inactive; ? = inconclusive; nt = no result shown; ! = not confirmed by another sample; [ ] = remark or other dose. The call rests on the fitted dose curve; in most records, active means well fitted curve in the direction sought with a large enough effect; inconclusive means small, poorly fitted or top-dose-only effect, or another doubt; inactive means no such curve, though single readings can be large; an effect the other way counts as inactive or inconclusive. Potency means the concentration at half of the fitted maximal effect.

SMILES | BAZ2B inh | Sfp inh | G9a block | L3MBTL1 inh | HP1b binding inh | JMJD2A Tudor inh
C[Si](C)(C/C=C/CC[C@H](O)C1=CCCCC1=O)c1ccccc1 | nt | -12% | nt | nt | nt | nt
COc1ccc(CCNC2=C(Cl)C(=O)N(CCc3ccc(OC)c(OC)c3)C2=O)cc1OC | 12% | -16% | -2%[59 µM] | nt | 28% | 15%
Cc1nccn1CC(O)COC1CCCCC1 (stereo unspecified) | 32µM* | -6% | ? | nt | ? | 18µM*
C=CCn1c(COc2ccccc2)nnc1SCc1ccc(C#N)cc1 | -5% | 6% | -1% | 7% | -3% | -10%[11.4 µM]
Cc1cccc(CCNC(=O)c2sc3nc4n(c(=O)c3c2C)CCCC4)c1 | -1% | nt | ? | nt | 85% | -2%
O=C(C1CC1)N1CCN(c2ccc([N+](=O)[O-])cc2-n2cccc2)CC1 | 45µM* | 2% | nt | nt | -36% | ?
Cc1ccc(C(=O)CCC(=O)Nc2ncccc2C)cc1 | -38% | nt | 0%[12.7 µM] | -4% | 16% | -27%
COc1cc2c(cc1OC)C1=C(C#N)CCC(=NC(=O)c3ccco3)N1CC2 | 1% | -2% | -2% | 1% | 40% | -4%
CC1=C(c2ccccc2)[N+](=O)C2(CCCCC2)N1[O-] | -13% | 8% | 50µM* | -14% | 3% | -14%
COc1cccc(-c2nnc(SCC(=O)N3CCCCC3)o2)c1 | -1% | nt | 16µM* | nt | 15% | -9%
Cc1ccc(C2CC2C(=O)NNC(=S)Nc2ccc(Cl)cc2)cc1 (stereo unspecified) | -8% | -5% | 25µM* | 4% | -18% | -28%
COc1ccc(N2CCN(C(=O)C3CC(O)CN3S(=O)(=O)c3ccc([N+](=O)[O-])cc3)CC2)cc1 (stereo unspecified) | -11% | 4% | 45µM* | -13% | 25% | -10%[57.1 µM]
O=C(Nc1ccc(Br)cn1)c1cccc(-c2cc3ccccc3oc2=O)c1 | ? | -14% | 25µM* | -8% | -2% | -30%
CCc1ccccc1NC(=O)Cn1cc(C(=O)c2ccc(Cl)cc2)c(=O)c2ccc(C)nc21 | 8%[57.1 µM] | nt | -23%[59 µM] | nt | 13% | -21%
Oc1ccccc1C(=S)N1CCN(c2cccc(Cl)c2)CC1 | 45µM* | 16µM* | -9%[0.501 µM] | -28% | ? | ?
CCCS(=O)(=O)c1ncc(Cl)c(C(=O)Nc2ccc(S(=O)(=O)Nc3ncccn3)cc2)n1 | -18% | -20% | 18µM* | nt | 63% | -3%
Cn1c(=O)[nH]c(=O)c2c1nc(SCC(=O)O)n2CCCc1ccccc1 | -11% | 6% | 2%[2.33 µM] | nt | 26% | -11%
COc1ccc(OCCNC2CCCC2)cc1 | ? | 2% | 10µM* | 5% | 15% | 79µM*
CCCCn1c(=O)c2oc3ccccc3c2n(CC(=O)Nc2cccc(Cl)c2)c1=O | 4% | nt | -9%[59 µM] | nt | 37% | -13%
CC(C)c1ccc(CNC(=O)c2ccc(N3CCCC3)c(NC(=O)NCc3ccc(F)cc3)c2)cc1 | -19% | nt | -1%[12.7 µM] | nt | 32% | -8%
Cc1ccc(S(=O)(=O)NC(C)C(=O)Nc2cccc([N+](=O)[O-])c2)cc1 (stereo unspecified) | -24% | 18% | ? | -2% | 6% | -15%
CCCn1c(SCc2nc(-c3ccccc3OCC)no2)nnc1-c1ccc(Cl)cc1 | -3% | nt | -42%[59 µM] | nt | 27% | -16%
COc1ccc(S(=O)(=O)N2CCC(C(=O)N[C@@H](C)C(=O)NC3CCCC3)CC2)cc1 | 3% | 2% | nt | nt | 3% | 22µM*
C[N+]1(Cc2ccccc2)CCC(C(=O)OCC2CCCC2)CC1 (stereo unspecified) | nt | ? | -32%[59 µM] | nt | nt | nt
OCc1ccnc2c(O)cccc12 | 1.4µM* | 3% | -7%[2.33 µM] | -85% | -4% | 13µM*
SMILES | BAZ2B inh | Sfp inh | G9a block | L3MBTL1 inh | HP1b binding inh | JMJD2A Tudor inh
CSc1ccc(CCNC(=O)CCc2c(C)nc3c(-c4ccccc4)c(C)nn3c2C)cc1 | -4% | nt | 1%[59 µM] | nt | 59% | 2%
Cc1c(NC(=O)CSc2nc3ccccc3s2)c(=O)n(-c2ccccc2)n1C | 7% | -22% | 50µM* | nt | 41% | -4%
COc1ccccc1C(=O)NC(CCSC)C(=O)NCCCSc1ccccc1 (stereo unspecified) | ? | nt | 56µM* | -24% | -12% | -34%
C/C(=N/NC(=O)CNC(=O)c1ccccn1)c1cccc([N+](=O)[O-])c1 | ? | -21% | 18µM* | -2% | 24% | 0%
COc1cc(OC)cc(C(=O)NNC(=S)NC(=O)c2cccnc2)c1 | 17% | 1% | 28µM* | nt | 59% | -7%
O=C(CS(=O)(=O)c1cccc2nsnc12)NCc1ccc(Cl)cc1 | -6% | nt | 18%[59 µM] | nt | 16%[57 µM] | -19%
CCOC(=O)c1nsnc1NCCSC(=N)N | 10% | 3% | 8.9µM* | 6% | 15% | -3%
CCN1C(=O)/C(=C/c2ccc(OCc3ccc(C(=O)O)cc3)c(Cl)c2)NC1=S | ? | 19% | 71µM* | nt | -5% | ?
Cc1ccc(S(=O)(=O)N2CCCCC2C(=O)Nc2ccc(N(C)C)cc2)cc1 (stereo unspecified) | nt | nt | nt | -26% | ? | 50µM*
O=C(O)/C(=C\c1cccc(O)c1)c1ccc(S(=O)(=O)N2CCCC2)s1 | ? | nt | ? | -26% | 23% | -20%
CC1CCC(NC(=O)C2(C)Cc3ccccc3C(=O)N2Cc2ccc(F)cc2)CC1 (stereo unspecified) | 1% | nt | 0%[59 µM] | nt | 31% | -2%
Cc1cc(C)c(NC(=O)CSc2nnc3[nH]c(=O)cc(C)n23)c(C)c1 | -12% | nt | 6%[59 µM] | nt | 44% | 1%
O=[N+]([O-])c1ccc2c(c1)nc1n2CCN(c2ccccc2)C1 | ? | -9% | 13µM* | nt | 52% | -26%
O=C(CSc1ccc(-c2ccco2)nn1)c1ccc(F)cc1 | -34% | 32µM* | 40µM* | -15% | ? | 45µM*
CC1CN(C(=O)c2ccc(C(=O)c3ccccc3)cc2)CC(C)O1 (stereo unspecified) | 4% | 20% | 0%[59 µM] | 1% | 30% | -13%
Cc1cc(SCC(=O)c2ccccc2)nc(=O)[nH]1 | -22% | 10% | 22µM* | nt | -7% | -31%
